Laboratory results: PubChem BioAssay
Activity calls are given as the source filed them.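 How the source made its calls, unless noted: active means fluorescence slope higher than the sample average by over 3 SD (cut at about -0.22 in these data, passing the limit was not always enough); inactive means the rest.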

What was measured:
[1] = inhibitors of TNFa-induced NFkB p65 translocation, primary screen, imaging, HUVEC, MLSMR starter and 10KST1 sets (AID 438;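 active means inhibition above 20% together with a positive visual image hit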;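 further: compound added about 3h40 before a 20 min TNFalpha stimulation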;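 on inhibition: signal is the nuclear over cytoplasmic p65 intensity ratio per well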); conditions: HUVEC TNFa-induced p65 nuclear translocation; cell count: measured here: nuclei count (cytotoxicity indicator), at 2.08 µM; inhibition: at 2 µM, stronger effect = higher value, 0% TNFa-plus-vehicle, 100% no-TNFa wells
[2] = reduction of polyQ htt aggregates in cells – imaging, exon1htt(103Q)mCFP cells, high-content imaging, primary screen (AID 483;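 active means visual image review flags a hit and inhibition of aggregation exceeds 20%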;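 further: compound exposure lasted 3 days before fixation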;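 on nuclei count: percent of the per-plate median nuclei count of sample wells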); conditions: exon1htt(103Q)mCFP cell line, aggregate imaging, at 2 µM; inhibition of aggregation: stronger effect = higher value; nuclei count: measured here: cell count, toxicity
[3] = endothelial E-selectin expression blockers – imaging, HUVEC, immunofluorescence, MLSMR starter and 10KST1 sets, primary screen (AID 487;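 active means visually confirmed hit in the image check and inhibition above 20%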;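 on inhibition: signal is fraction of cell area covered by stained E-selectin grains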;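 on nuclei count: 100% = median nuclei count of all wells on the same plate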); conditions: HUVEC TNFalpha-induced E-selectin immunofluorescence imaging, at 2 µM; inhibition: stronger effect = higher value; nuclei count: measured here: cell number, toxicity
[4] = biological target: Voltage-gated potassium channel subunit beta-2 (Rattus norvegicus) (UniProt P62483); test: inhibitors of rat Kvbeta2 reductase activity – biochemical, NADPH fluorescence, primary screen (AID 622); conditions: recombinant KvBeta, 4-cyanobenzaldehyde reduction, at 10 µM, stronger effect = higher value;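 further: slope of raw intensity against log time taken from 70 to 1610 s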
Voltage-gated potassium channel subunit beta-2 (Rattus norvegicus), sequence (P62483 whole entry, looked up): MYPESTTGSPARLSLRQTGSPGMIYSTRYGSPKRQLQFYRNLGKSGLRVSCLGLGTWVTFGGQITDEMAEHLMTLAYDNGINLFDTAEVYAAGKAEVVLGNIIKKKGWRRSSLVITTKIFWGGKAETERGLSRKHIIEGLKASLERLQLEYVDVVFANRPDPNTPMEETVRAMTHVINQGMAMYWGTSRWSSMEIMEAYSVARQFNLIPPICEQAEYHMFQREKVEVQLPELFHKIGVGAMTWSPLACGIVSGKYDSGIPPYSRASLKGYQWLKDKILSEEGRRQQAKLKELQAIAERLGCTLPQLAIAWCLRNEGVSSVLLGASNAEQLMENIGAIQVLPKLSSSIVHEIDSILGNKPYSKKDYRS

[5] = biological target: Voltage-gated potassium channel subunit beta-2 (Rattus norvegicus) (UniProt P62483); test: enhancers of rat Kvbeta2 NADPH turnover – biochemical, NADPH fluorescence, primary screen (AID 623;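 active means NADPH fluorescence slope more negative than the mean of all samples by about 3 SD, 99.7% confidence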;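 further: fluorescence intensity change per second fitted from 20 to 320 s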); conditions: Recombinant KvBeta, NADPH fluorescence decrease slope, 10 min; at 10 µM; stronger effect = lower value
[6] = biological target: Alpha-2C adrenergic receptor (Homo sapiens) (UniProt P18825); test: compounds altering alpha2C-coupled GIRK flux – cell-based, HEK293 alpha2C/GIRK1/2, thallium flux, primary screen (AID 624;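 active means fluorescence slope after compound addition differing from the mean of all screened samples at 99.7% confidence, in either direction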;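 further: slope of fluorescence ratio to pre-addition baseline per second over 15 to 24 s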); conditions: thallium flux BTC fluorescence, at 10 µM, actives lie on both sides
Alpha-2C adrenergic receptor (Homo sapiens), sequence (P18825 whole entry, looked up): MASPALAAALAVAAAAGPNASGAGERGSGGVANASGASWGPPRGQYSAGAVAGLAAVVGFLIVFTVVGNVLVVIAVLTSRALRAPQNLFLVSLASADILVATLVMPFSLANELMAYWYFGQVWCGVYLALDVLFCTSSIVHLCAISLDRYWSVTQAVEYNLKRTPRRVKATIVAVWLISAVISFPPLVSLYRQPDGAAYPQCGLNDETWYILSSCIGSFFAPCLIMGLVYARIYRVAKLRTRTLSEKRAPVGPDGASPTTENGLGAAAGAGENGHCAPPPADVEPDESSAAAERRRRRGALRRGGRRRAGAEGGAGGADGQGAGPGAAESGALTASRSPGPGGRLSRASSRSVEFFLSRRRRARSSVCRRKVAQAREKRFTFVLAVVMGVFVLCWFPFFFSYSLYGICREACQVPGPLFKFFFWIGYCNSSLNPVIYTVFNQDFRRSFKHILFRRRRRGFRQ

[7] = blockers of RIG-like receptor reporter activation – cell-based, Sendai virus stimulus, luciferase, 10K MLSCN set, TLR/RLR signaling modifier project, primary screen (AID 602276;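 active means inhibition at or above 50% at 10 µM; inactive means inhibition below 50%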;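 further: firefly luciferase from ISG56 promoter only with Renilla not read in this screen; 0% = Sendai virus plus DMSO and 100% = medium plus DMSO without virus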); conditions: HEK293 RL24 IRF3 luciferase reporter, at 10 µM, stronger effect = higher value
[8] = TLR3 IRF3 reporter activation blockers – cell-based, poly I:C stimulus, luciferase, 10K MLSCN set, primary screen (AID 602277;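 active means inhibition of the reporter signal at or above 50%; inactive means inhibition below 50%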); conditions: HEK293-TLR3 RL24 IRF3 luciferase reporter, at 10 µM, stronger effect = higher value

| SMILES | cell count [1] | inhibition [1] | inhibition of aggregation [2] | nuclei count [2] [%] | inhibition [3] | nuclei count [3] [%] | fluorescence slope [4] | NADPH fluorescence slope [5] | slope [6] | inhibition [7] | inhibition [8] |
| --- | --- | --- | --- | --- | --- | --- | --- | --- | --- | --- | --- |
| CCC(C(=O)Nc1ncccn1)(C(F)(F)F)C(F)(F)F | 218 | 2% (inactive) | 25.4% (inactive) | 93.4 | -2.6% (inactive) | 110 | -0.499 (inactive) | 5.3e-05 (inactive) | 0.00586 (inactive) | -24.5% (inactive) | -0.327% (inactive) |
| CCc1c(C(=O)Nc2ncn(Cc3cccc(C)c3)n2)csc1C | 630 | 1.2% (inactive) | 2% (inactive) | 97.3 | -66.7% (inactive) | 110 | -0.343 (inactive) | -4.3e-05 (inactive) | 0.00495 (inactive) | 7.43% (inactive) | 15.5% (inactive) |
| CCN1CCN(C(=O)c2cc3c(=O)n(C)c4ccccc4c3n2C)CC1 | 601 | 20.7% (inactive) | -10.2% (inactive) | 102 | -89.4% (inactive) | 126 | -0.583 (inactive) | -1.9e-05 (inactive) | 0.00682 (inactive) | 2.73% (inactive) | 32.2% (inactive) |
| CCc1cc2c(=O)c(-c3nc4ccccc4[nH]3)coc2c(CN2CCC(C)CC2)c1O | 708 | -7.9% (inactive) | 11.5% (inactive) | 102 | 15.3% (inactive) | 107 | -0.552 (inactive) | -3.1e-05 (inactive) | 0.00554 (inactive) | 7.38% (inactive) | 5.36% (inactive) |
| COc1ccccc1N1CCN(C(=O)CSc2nc3ncnc(N)c3[nH]2)CC1 | 467 | -8.8% (inactive) | -0.2% (inactive) | 110 | -144% (inactive) | 162 | -0.52 (inactive) | 7.1e-06 (inactive) | 0.00625 (inactive) | 16% (inactive) | 23.6% (inactive) |
| Cc1cc(=O)[nH]c(SCC(=O)NCc2ccco2)n1 | 355 | 8.2% (inactive) | 0% (inactive) | 95.2 | 12.5% (inactive) | 98 | -0.57 (inactive) | -7.3e-05 (inactive) | 0.00478 (inactive) | 18.4% (inactive) | 20.9% (inactive) |
| Cn1c(=O)[nH]c(=O)c2c1nc(N1CCc3ccccc3C1)n2CCSc1nc2ccccc2s1 | 404 | 4.7% (inactive) | 4.4% (inactive) | 105 | -34.8% (inactive) | 118 | -0.502 (inactive) | -4.2e-05 (inactive) | 0.00385 (inactive) | 19.3% (inactive) | 23% (inactive) |
| CCCCOc1ccc(-c2ncc(C(=O)OCC)c(N)n2)cc1 | 377 | 1.6% (inactive) | 16.9% (inactive) | 73.4 | -71.6% (inactive) | 115 | -0.452 (inactive) | -4.6e-05 (inactive) | 0.00612 (inactive) | 0.257% (inactive) | -34.4% (inactive) |
| Cc1cc(N2CCN(C)CC2)nc(N2CCOCC2)n1 | 692 | -9.4% (inactive) | -6.8% (inactive) | 125 | -24.5% (inactive) | 109 | -0.425 (inactive) | -4.1e-05 (inactive) | 0.00311 (inactive) | -2.65% (inactive) | 25.9% (inactive) |
| O=C(CCCN1C(=O)c2ccccc2C1=O)NCc1cccnc1 | 709 | -7.1% (inactive) | -4.8% (inactive) | 102 | -120% (inactive) | 134 | -0.42 (inactive) | -2.4e-06 (inactive) | 0.00753 (inactive) | 8.03% (inactive) | 8.47% (inactive) |
| COc1ccc(NC(=O)CC2Oc3ccccc3NC2=O)cc1 (stereo not drawn) | 560 | 8.3% (inactive) | -0.3% (inactive) | 92.4 | -48.1% (inactive) | 122 | -0.556 (inactive) | -3.2e-05 (inactive) | 0.00626 (inactive) | 4.81% (inactive) | 31.8% (inactive) |
| O=C(Cn1cnc2c(cnn2-c2ccc(F)cc2)c1=O)N1CCN(c2ccccc2)CC1 | 341 | -6% (inactive) | -0.4% (inactive) | 90.7 | -79.8% (inactive) | 108 | -0.506 (inactive) | -2.6e-06 (inactive) | 0.00638 (inactive) | 4.22% (inactive) | 8.47% (inactive) |
| Nn1c(SCC(=O)Nc2ccc(S(=O)(=O)N3CCCC3)cc2)nnc1C(F)(F)F | 704 | -3.3% (inactive) | -7% (inactive) | 104 | -33.2% (inactive) | 128 | -0.504 (inactive) | -6.5e-05 (inactive) | 0.00607 (inactive) | 9.87% (inactive) | 12.8% (inactive) |
| O=c1[nH]c2cc3c(cc2cc1C(c1nnnn1C1CCCCC1)N1CCSCC1)OCCO3 (stereo not drawn) | 479 | 0% (inactive) | -12.4% (inactive) | 106 | -10% (inactive) | 96.7 | -0.313 (inactive) | -3.2e-05 (inactive) | 0.00532 (inactive) | -11.4% (inactive) | -7.01% (inactive) |
| COc1ccc(C)cc1NC(=O)CCN1CCCC1 | 257 | -1.2% (inactive) | 7.8% (inactive) | 87.6 | 6.5% (inactive) | 109 | -0.442 (inactive) | -3.8e-06 (inactive) | 0.00559 (inactive) | 15.3% (inactive) | 16.2% (inactive) |
| O=C1NC(c2ccccc2)(C(F)(F)F)SC2=CCCCCN12 (stereo not drawn) | 415 | 12.1% (inactive) | 2% (inactive) | 98.6 | -14% (inactive) | 111 | -0.545 (inactive) | 5e-05 (inactive) | 0.00583 (inactive) | -3.83% (inactive) | 7.38% (inactive) |
| Cn1c(N2CCC(C(N)=O)CC2)nc2c1c(=O)n(Cc1ccc(Br)cc1)c(=O)n2C | 537 | -2.7% (inactive) | 4.3% (inactive) | 97.3 | 24.2% (inactive) | 95.1 | -0.571 (inactive) | -2.3e-05 (inactive) | 0.00671 (inactive) | 6.03% (inactive) | 1.39% (inactive) |
| CN(C)S(=O)(=O)N1CCN(S(=O)(=O)c2ccc(F)cc2)CC1 | 787 | 3.6% (inactive) | -7% (inactive) | 103 | -118% (inactive) | 141 | -0.436 (inactive) | -9.3e-07 (inactive) | 0.00495 (inactive) | -20.1% (inactive) | -21% (inactive) |
| CCOc1ccc(N(C(C)C(=O)NC2CCCCCC2)S(C)(=O)=O)cc1 (stereo not drawn) | 355 | 2.7% (inactive) | -10.8% (inactive) | 109 | -40.2% (inactive) | 107 | -0.342 (inactive) | -4e-05 (inactive) | 0.00764 (inactive) | 3.76% (inactive) | 19.7% (inactive) |
| Cc1cccc(NC(=O)c2cnc3sccn3c2=O)n1 | 613 | -1.9% (inactive) | -0.7% (inactive) | 115 | -24.4% (inactive) | 109 | -0.604 (inactive) | 5e-07 (inactive) | 0.00666 (inactive) | -25.6% (inactive) | -61.7% (inactive) |
| Cc1cnc(C(=O)Nc2ccc(N3CCN(C(=O)OC(C)(C)C)CC3)cc2)cn1 | 316 | 8.7% (inactive) | -7.1% (inactive) | 4.4 | -1.6% (inactive) | 93.1 | -0.636 (inactive) | -3.5e-05 (inactive) | 0.00617 (inactive) | -2.13% (inactive) | 6.1% (inactive) |
| O=C(COC(=O)c1cc(S(=O)(=O)N2CCOCC2)cs1)c1ccccc1 | 692 | -5.5% (inactive) | -9.6% (inactive) | 103 | -88.5% (inactive) | 114 | -0.485 (inactive) | -5.8e-05 (inactive) | 0.00656 (inactive) | 11.5% (inactive) | 29.5% (inactive) |
| O=c1cc(CSc2nnnn2-c2ccccc2)nc2scc(-c3ccccc3)n12 | 444 | 8.1% (inactive) | -10.9% (inactive) | 114 | -101% (inactive) | 139 | -0.415 (inactive) | -1.1e-05 (inactive) | 0.004 (inactive) | 1.29% (inactive) | 12% (inactive) |
| CCOC(OCC)P(=O)(C(C)C)C(C)C | 491 | 6% (inactive) | -0.1% (inactive) | 93.4 | -53.6% (inactive) | 134 | -0.443 (inactive) | 4e-05 (inactive) | 0.00549 (inactive) | 17.5% (inactive) | 17.3% (inactive) |
| CCOC(=O)N1CCN(C(=O)COc2cc(=O)n(C)c3ccccc23)CC1 | 341 | 1.7% (inactive) | -0.1% (inactive) | 94.2 | 1.7% (inactive) | 118 | -0.565 (inactive) | 4.1e-05 (inactive) | 0.00524 (inactive) | -5.65% (inactive) | -23.1% (inactive) |
| CC(C)COC(=O)C1[C@H]2C(=O)N(Cc3cccs3)C[C@]23C=C[C@H]1O3 (stereo partly drawn) | 483 | 3.3% (inactive) | -2.4% (inactive) | 97.4 | -44.8% (inactive) | 127 | -0.393 (inactive) | -1.4e-05 (inactive) | 0.00385 (inactive) | 9.95% (inactive) | 32.4% (inactive) |
| O=C(Nc1cccc(NC(=O)c2ccco2)c1)c1ccc2c(c1)OCO2 | 696 | -6.1% (inactive) | -10.2% (inactive) | 108 | -70.1% (inactive) | 121 | -0.418 (inactive) | 2.7e-06 (inactive) | 0.00264 (inactive) | 7.09% (inactive) | -29.5% (inactive) |
| CCN(CC)Cc1nc2c(c(=O)[nH]1)C1(CCCCC1)Cc1ccccc1-2 | 443 | 9.9% (inactive) | -2.4% (inactive) | 89.3 | -17% (inactive) | 101 | -0.589 (inactive) | -5.5e-05 (inactive) | 0.00352 (inactive) | 10% (inactive) | 10.5% (inactive) |
